Measured values: PubChem BioAssay (EPA / NIEHS)
Active and inactive are the calls of the source. Rule for the calls: active = hit-call score of the fitted dose curve at least 0.9, where 1 is the maximum; inactive = score below 0.9.

Experiments:
[1] = read-out: Human Leukocyte Antigen - DR isotype (HLADR), HLA-DRA (gene 3122); experiment: BSK_BE3C_HLADR: BioMAP Diversity Plus: BE3C Assay for Human Leukocyte Antigen - DR isotype (HLADR) Biomarker Activity (AID 2283032); conditions: primary human bronchial epithelial cells; actives raise or lower the signal
Procedure, shortened: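 Cell-surface HLA-DR ELISA readout at 24 h after dosing in the BE3C primary human lung bronchial epithelial system; gain or loss of signal against DMSO, with parallel sulforhodamine B staining of total protein for overt cytotoxicity.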

[2] = read-out: Interferon-gamma inducible Protein 10 (IP10), CXCL10 (gene 3627); experiment: BSK_BE3C_IP10: BioMAP Diversity Plus: BE3C Assay for Interferon-gamma inducible Protein 10 (IP10) Biomarker Activity (AID 2283034); conditions: primary human bronchial epithelial cells; actives raise or lower the signal
Procedure, shortened: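 IP-10 quantified by ELISA in human primary bronchial epithelial cell cultures at 24 hours post-dosing. Gain or loss of signal fitted relative to DMSO; parallel SRB staining assessed overt cytotoxicity.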

[3] = read-out: Monokine induced gamma interferon (MIG), CXCL9 (gene 4283); experiment: BSK_BE3C_MIG: BioMAP Diversity Plus: BE3C Assay for Monokine induced gamma interferon (MIG) Biomarker Activity (AID 2283035); conditions: primary human bronchial epithelial cells; actives raise or lower the signal
Procedure, shortened: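 Dose cells (human primary bronchial epithelial), incubate 24 h, quantify MIG by ELISA, then fit concentration–response in both directions relative to DMSO control.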

[4] = read-out: Transforming growth factor beta 1 (TGFb1), TGFB1 (gene 7040); experiment: BSK_BE3C_TGFb1: BioMAP Diversity Plus: BE3C Assay for Transforming growth factor beta 1 (TGFb1) Biomarker Activity (AID 2283036;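 note: TGF-b1 protein level measured by ELISA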); conditions: primary human bronchial epithelial cells; actives raise or lower the signal
Procedure, shortened: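 ELISA readout of TGF-b1 from human lung bronchial epithelial primary cells, taken 24 h post-treatment. Gain or loss of signal fitted relative to DMSO baseline, with parallel SRB staining for overt cytotoxicity.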

[5] = read-out: Plasminogen activator inhibitor-1 (PAI1), SERPINE1 (gene 5054); experiment: BSK_BE3C_PAI1: BioMAP Diversity Plus: BE3C Assay for Plasminogen activator inhibitor-1 (PAI1) Biomarker Activity (AID 2283037); conditions: primary human bronchial epithelial cells; actives raise or lower the signal
Procedure, shortened: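 PAI-1 was measured by ELISA in human primary bronchial epithelial cultures 24 h after chemical dosing, with cytotoxicity checked by SRB total-protein staining in parallel cultures. Activity was fitted in both directions relative to DMSO.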

[6] = read-out: urokinase plasminogen activator (uPA), PLAU (gene 5328); experiment: BSK_BE3C_uPA: BioMAP Diversity Plus: BE3C Assay for urokinase plasminogen activator (uPA) Biomarker Activity (AID 2283038); conditions: primary human bronchial epithelial cells; actives raise or lower the signal
Procedure, shortened: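 Measured by ELISA: uPA from human primary bronchial epithelial cells 24 h after chemical treatment. Values derive from bidirectional curve fitting with DMSO serving as negative control. Total protein by SRB staining in parallel wells flagged overt cytotoxicity.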

[7] = read-out: Urokinase-type plasminogen activator receptor (uPAR), PLAUR (gene 5329); experiment: BSK_BE3C_uPAR: BioMAP Diversity Plus: BE3C Assay for Urokinase-type plasminogen activator receptor (uPAR) Biomarker Activity (AID 2283039); conditions: primary human bronchial epithelial cells; actives raise or lower the signal;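 note: cells exposed to compound for one day before measurement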
Procedure, shortened: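 uPAR levels were measured by ELISA after 24 h compound treatment of primary human bronchial epithelial cells, fitted in both directions relative to DMSO. Parallel SRB staining served as the cytotoxicity read-out.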

[8] = read-out: Interleukin-6 (IL6), IL6 (gene 3569); experiment: BSK_CASM3C_IL6: BioMAP Diversity Plus: CASM3C Assay for Interleukin-6 (IL6) Biomarker Activity for (AID 2283040); conditions: primary human coronary artery smooth muscle cells; actives raise or lower the signal
[9] = read-out: Tissue plasminogen activator (tPA), PLAT (gene 5327); experiment: BSK_BE3C_tPA: BioMAP Diversity Plus: BE3C Assay for Tissue plasminogen activator (tPA) Biomarker Activity (AID 2283041); conditions: primary human bronchial epithelial cells; actives raise or lower the signal;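 note: tPA level quantified by ELISA one day after compound addition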
Procedure, shortened: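 tPA measured by ELISA 24 h after dosing human primary bronchial epithelial cells (BE3C system). Changes in either direction were fitted against DMSO. Parallel cultures were stained with SRB to flag overt cytotoxicity.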

[10] = read-out: Interleukin-8 (IL8), CXCL8 (gene 3576); experiment: BSK_CASM3C_IL8: BioMAP Diversity Plus: CASM3C Assay for Interleukin-8 (IL8) Biomarker Activity (AID 2283042); conditions: primary human coronary artery smooth muscle cells; actives raise or lower the signal;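 note: IL-8 protein level quantified by ELISA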
[11] = read-out: Human Leukocyte Antigen - DR isotype (HLADR), HLA-DRA (gene 3122); experiment: BSK_CASM3C_HLADR: BioMAP Diversity Plus: CASM3C Assay for Human Leukocyte Antigen - DR isotype (HLADR) Biomarker Activity (AID 2283043); conditions: primary human coronary artery smooth muscle cells; actives raise or lower the signal;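 note: cell-surface HLA-DR protein level quantified by ELISA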
[12] = read-out: Macrophage colony-stimulating factor (MCSF), CSF1 (gene 1435); experiment: BSK_CASM3C_MCSF: BioMAP Diversity Plus: CASM3C Assay for Macrophage colony-stimulating factor (MCSF) Biomarker Activity (AID 2283044); conditions: primary human coronary artery smooth muscle cells; actives raise or lower the signal;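 note: M-CSF protein amount quantified by ELISA after 24 h exposure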
[13] = read-out: Low-density lipoprotein receptor (LDLR), LDLR (gene 3949); experiment: BSK_CASM3C_LDLR: BioMAP Diversity Plus: CASM3C Assay for Low-density lipoprotein receptor (LDLR) Biomarker Activity (AID 2283045); conditions: primary human coronary artery smooth muscle cells; actives raise or lower the signal;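 note: LDLR protein level on the cell surface quantified by ELISA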
[14] = read-out: Monocyte Chemoattractant Protein-1 (MCP1), CCL2 (gene 6347); experiment: BSK_CASM3C_MCP1: BioMAP Diversity Plus: CASM3C Assay for Monocyte Chemoattractant Protein-1 (MCP1) Biomarker Activity (AID 2283046); conditions: primary human coronary artery smooth muscle cells; actives raise or lower the signal;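 note: MCP-1 level quantified by ELISA 24 h after dosing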
[15] = BSK_CASM3C_Proliferation: Cell Proliferation Assessment in the BioMAP Diversity Plus: CASM3C Assay (AID 2283047); conditions: primary human coronary artery smooth muscle cells;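 note: sulforhodamine B total protein stain as relative cell number at 560 nm; sub-confluent cells exposed 48 h before staining; fitted both ways against DMSO so gain or loss of cell number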
[16] = read-out: Monokine induced gamma interferon (MIG), CXCL9 (gene 4283); experiment: BSK_CASM3C_MIG: BioMAP Diversity Plus: CASM3C Assay for Monokine induced gamma interferon (MIG) Biomarker Activity (AID 2283048); conditions: primary human coronary artery smooth muscle cells; actives raise or lower the signal;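 note: MIG protein level measured by ELISA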
[17] = read-out: serum amyloid A (SAA), SAA1 (gene 6288); experiment: BSK_CASM3C_SAA: BioMAP Diversity Plus: CASM3C Assay for serum amyloid A (SAA) Biomarker Activity (AID 2283049); conditions: primary human coronary artery smooth muscle cells; actives raise or lower the signal;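 note: SAA protein level quantified by ELISA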
[18] = BSK_CASM3C_SRB: Viability Assessment in the BioMAP Diversity Plus: CASM3C Assay (AID 2283050); conditions: primary human coronary artery smooth muscle cells
[19] = read-out: Thrombomodulin, THBD (gene 7056); experiment: BSK_CASM3C_Thrombomodulin: BioMAP Diversity Plus: CASM3C Assay for Thrombomodulin Biomarker Activity (AID 2283051); conditions: primary human coronary artery smooth muscle cells; actives raise or lower the signal;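 note: thrombomodulin protein level measured by ELISA 24 h after dosing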

Measured: AC50

CCCC[C@H]1CN(CC2CCOCC2)C(=O)OC12CCN(C1(C)CCN(C(=O)c3c(C)ncnc3C)CC1)CC2
inactive: all assays above

CO[C@@H]1COCC[C@@H]1N[C@@H]1CC[C@@](C(=O)N2CCc3ncc(C(F)(F)F)cc3C2)(C(C)C)C1
not listed: [2]
inactive: all other assays above

CCc1cc(C2=C(C(=O)O)N(c3ccccc3C(F)(F)F)S(=O)(=O)c3ccccc32)cc2c1OCO2
active: [11] 9800 nM | [12] 19800 nM | [13] 7180 nM
not listed: [2]
inactive: all other assays above

OCC(CO)n1cnc(-c2ccc(F)cc2)c1-c1ccnc(Oc2ccccc2)n1
active: [5] 1290 nM | [6] 3970 nM | [8] 654 nM | [11] 408 nM | [12] 759 nM
not listed: [2]
inactive: all other assays above

CCCCC(CC)CO (configuration not stated)
not listed: [2]
inactive: all other assays above

C=CCc1ccc(OC)c(OC)c1
not listed: [2]
inactive: all other assays above

CCCCC(CC)COC(=O)CCCCCCCC(=O)OCC(CC)CCCC (configuration not stated)
not listed: [2]
inactive: all other assays above
